# Experimental data taken from PubChem BioAssay (NCATS).
# Several values for one entry are separate records, joined by “and”; a condition that tells them apart may be missing. Equal values may be shown once. A number with no mark means an inactive call. Records with an inconclusive call do not appear. A call without a number means that no potency is given here. Activity calls are given as the source filed them. Unless noted, the call rests on the fitted dose curve; in most records, active means well fitted curve in the direction sought with a large enough effect; inconclusive means small, poorly fitted or top-dose-only effect, or another doubt; inactive means no such curve, though single readings can be large; an effect the other way counts as inactive or inconclusive.
# Assays:
# [1] = molecular target: Tyrosine-protein kinase Yes (Homo sapiens) (UniProt P07947); test: qHTS for small molecule inhibitors of Yes1 kinase: Primary Screen (AID 686947); details: Yes1 kinase biochemical qHTS inhibition; series mostly up to 76.9 µM; further: nearly all actives have a fitted effect of over 60% in size; further: potency means the concentration at half of the fitted maximal effect
# Method in brief: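 In this qHTS format, inhibition is expressed relative to DMSO controls with enzyme (maximum) and without enzyme (minimum). The 60 min room-temperature reaction uses 0.1 mM ATP, with ADP detected by luminescence.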
# [2] = qHTS for small molecule inhibitors of Yes1 kinase: Counter Assay (AID 686950); details: series mostly up to 76.9 µM;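 further: no kinase present so only ADP-Glo detection of a fixed ADP amount is tested; luminescence from ADP-Glo reporting ADP in a fixed ATP and ADP mixture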
# Method in brief: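 ADP-Glo luminescence read after a 60 min room-temperature incubation of compound with an ATP/ADP mix (0.08 mM/0.02 mM) and no kinase, following a 20 min compound preincubation. Signal scaled between ATP+ADP (max) and 0.1 mM ATP-only (min) wells; Tris pH 7.5, Mg2+, DTT.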
# [3] = qHTS assay for small molecule activators of the nuclear factor-kappa B (NF-kB) signaling pathway (AID 651749; active means well fitted activation curve with a large enough effect in the signal ratio; the % refers to the signal ratio); details: NF-kB-bla ME-180 cells, beta-lactamase FRET ratio, 16 h; active compounds read high
# Method in brief: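 FRET-based beta-lactamase detection in ME-180 cells reports NF-kB response-element-driven transcription following overnight (16 hr) compound treatment.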
# [4] = qHTS assay for environmental chemicals that activate the Aryl hydrocarbon Receptor (AhR) signaling pathway (AID 651777); details: 1A2-DRE human hepatoma cells, luciferase, 24 h; active compounds read high; further: nearly all actives have a fitted effect of over 15% in size
# Method in brief: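 Stable CYP1A2 promoter/DRE-luciferase human hepatoma line treated 24 hr; One-Glo luminescence, 30 min RT.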
# [5] = molecular target: Peroxisome proliferator-activated receptor alpha (Homo sapiens) (UniProt Q07869); test: qHTS assay for small molecule agonists of the peroxisome proliferator-activated receptor alpha (PPARalpha) signaling pathway (AID 651778); details: PathHunter PPARalpha complementation, chemiluminescence, 6 h; active compounds read high
# Method in brief: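 Chemiluminescence from complemented enzyme reported PPARalpha activation in cells after 6 hr of compound treatment at 37 C. The detection reagent was incubated for 60 min at room temperature, and compounds were scored as agonists.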
# [6] = qHTS for Inhibitors of Ubiquitin-specific Protease USP2a Using CHOP2 as the Reporter: K633 Counterscreen (AID 652168); details: No-enzyme DiUb K48 IQF substrate fluorescence interference, kinetic; series mostly up to 57.5 µM
# Method in brief: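 Detection-system control: fluorescence of K48-linked DiUb-4IQF substrate (100 nM as added) tracked over time, Ex 525/Em 598, with pinned compounds and no enzyme, in pH 8 Tris buffer containing beta-mercaptoethanol and 0.05% Chaps.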
# [7] = qHTS for Inhibitors of Ubiquitin-specific Protease USP2a Using CHOP2 as the Reporter: Cytotox Assay (AID 652170); details: HCT116 viability, CellTiter-Glo luminescence, 72 h; further: potency means the concentration at half of the fitted maximal effect; nearly all actives have a fitted effect of over 70% in size
# Method in brief: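 Cytotoxicity read as ATP luminescence (CellTiter-Glo) after 72 hr compound treatment at 37 deg C. Cells: HCT116, 600/well in DMEM plus 10% FBS. Normalization between DMSO-treated cells and cell-free wells.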
# [8] = molecular target: Ubiquitin carboxyl-terminal hydrolase 2 (Homo sapiens) (UniProt O75604); test: qHTS for Inhibitors of Ubiquitin-specific Protease USP2a Using CHOP2 as the Reporter: K484 Substrate (AID 652173); details: USP2 cleavage of DiUb K48 IQF substrate, fluorescence;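 further: cleavage of internally quenched K48 di-ubiquitin substrate measured as rising fluorescence over time; potency means the concentration at half of the fitted maximal effect; nearly all actives have a fitted effect of over 70% in size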
# Method in brief: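 Kinetic fluorescence (Ex 525/Em 598) tracked cleavage of an internally quenched K48 di-ubiquitin substrate, added as a 100 nM solution. The enzyme was added as a 5 nM USP2 solution before compound pinning, with no-enzyme controls. Buffer: Tris pH 8, beta-mercaptoethanol, CHAPS.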
# Sequence of Tyrosine-protein kinase Yes (Homo sapiens) (P07947 whole entry, looked up): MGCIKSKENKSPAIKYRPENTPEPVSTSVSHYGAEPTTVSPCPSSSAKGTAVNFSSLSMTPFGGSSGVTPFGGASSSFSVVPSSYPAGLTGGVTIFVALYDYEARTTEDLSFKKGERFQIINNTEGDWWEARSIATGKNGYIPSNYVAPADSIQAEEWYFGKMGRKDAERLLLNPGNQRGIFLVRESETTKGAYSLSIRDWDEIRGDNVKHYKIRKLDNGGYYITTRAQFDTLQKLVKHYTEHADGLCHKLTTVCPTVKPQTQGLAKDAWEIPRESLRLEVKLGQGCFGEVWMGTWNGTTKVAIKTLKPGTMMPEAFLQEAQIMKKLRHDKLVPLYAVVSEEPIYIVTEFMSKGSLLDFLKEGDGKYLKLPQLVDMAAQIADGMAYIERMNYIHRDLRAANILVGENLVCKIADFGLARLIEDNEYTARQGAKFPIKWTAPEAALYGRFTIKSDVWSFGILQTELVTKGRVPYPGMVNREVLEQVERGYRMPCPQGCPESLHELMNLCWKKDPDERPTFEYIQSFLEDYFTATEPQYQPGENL
# Sequence of Ubiquitin carboxyl-terminal hydrolase 2 (Homo sapiens) (O75604 whole entry, looked up): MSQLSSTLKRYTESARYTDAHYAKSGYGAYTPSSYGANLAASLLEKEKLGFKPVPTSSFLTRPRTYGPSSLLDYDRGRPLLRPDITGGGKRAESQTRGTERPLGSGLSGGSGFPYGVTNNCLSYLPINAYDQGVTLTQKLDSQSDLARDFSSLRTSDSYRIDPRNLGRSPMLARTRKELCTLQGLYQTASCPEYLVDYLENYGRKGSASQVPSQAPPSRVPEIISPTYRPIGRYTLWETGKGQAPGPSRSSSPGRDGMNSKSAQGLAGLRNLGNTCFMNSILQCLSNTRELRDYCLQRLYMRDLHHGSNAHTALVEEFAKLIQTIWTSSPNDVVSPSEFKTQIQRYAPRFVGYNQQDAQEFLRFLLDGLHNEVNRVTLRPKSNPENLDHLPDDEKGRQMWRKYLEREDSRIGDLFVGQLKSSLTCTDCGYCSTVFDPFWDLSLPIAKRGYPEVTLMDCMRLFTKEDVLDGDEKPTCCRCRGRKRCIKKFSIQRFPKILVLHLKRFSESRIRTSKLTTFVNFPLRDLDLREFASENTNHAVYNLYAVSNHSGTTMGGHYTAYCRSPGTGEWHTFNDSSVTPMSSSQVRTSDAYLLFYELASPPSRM
# Sequence of Peroxisome proliferator-activated receptor alpha (Homo sapiens) (Q07869 whole entry, looked up): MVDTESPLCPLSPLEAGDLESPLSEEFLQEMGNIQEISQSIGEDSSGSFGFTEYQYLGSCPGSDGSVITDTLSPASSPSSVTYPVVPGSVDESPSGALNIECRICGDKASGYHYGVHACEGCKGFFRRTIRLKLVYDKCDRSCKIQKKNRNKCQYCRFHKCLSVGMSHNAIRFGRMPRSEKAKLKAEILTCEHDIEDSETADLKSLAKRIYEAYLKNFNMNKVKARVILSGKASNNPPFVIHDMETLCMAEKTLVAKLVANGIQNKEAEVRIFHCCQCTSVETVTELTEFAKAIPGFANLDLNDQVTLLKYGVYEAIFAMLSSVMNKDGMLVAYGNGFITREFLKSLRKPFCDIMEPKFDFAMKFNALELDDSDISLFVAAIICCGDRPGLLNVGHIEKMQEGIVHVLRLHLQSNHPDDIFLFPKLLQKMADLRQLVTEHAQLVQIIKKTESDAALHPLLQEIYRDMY
structure (smiles),measurement,setting,value
c1ccc2c(CCNc3ccc(Nc4ccncc4)cc3)c[nH]c2c1,Potency,[1],inactive
same,outcome,[2],inactive
COc1cc2ncn(-c3cc(OCc4ccccc4C(F)(F)F)c(C(N)=O)s3)c2cc1OC,Potency,[1],inactive
same,outcome,[2],inactive
CC1=C(CO)C(=O)O[C@@H]([C@@H](C)[C@H]2CC[C@H]3[C@@H]4C[C@H]5O[C@]56[C@@H](O)C=CC(=O)[C@]6(C)[C@@H]4CC[C@]23C)C1,Potency,[1],inactive
same,outcome,[2],inactive
O=C(O)CCCc1c[nH]c2ccccc12,activation,[3],-1.42%
same,activation,[4],1.2%
same,max response,[5],-0.171%
Nc1ccccc1NC(=O)c1ccc(CNc2nccc(-c3cccnc3)n2)cc1,Potency,[1],inactive
same,outcome,[2],inactive
O=C(O)[C@H](Cc1c[nH]c2ccccc12)N1C(=O)c2ccccc2C1=O,Potency,[1],inactive
same,outcome,[2],inactive
CC1(O)CC(c2nc(-c3ccc4ccc(-c5ccccc5)nc4c3)c3c(N)nccn23)C1 (centres undefined),Potency,[1],1730 nM (active)
same,outcome,[2],inactive
O=c1[nH]nc(Sc2ncc([N+](=O)[O-])s2)n1-c1ccc2c(c1)OCCO2,Potency,[1],inactive
same,outcome,[2],inactive
Clc1ccc2ncc(-c3cccc(NC4CNC4)n3)n2c1,Potency,[1],274 nM (active)
same,outcome,[2],inactive
Nc1nc(Nc2ccc(S(N)(=O)=O)cc2)nn1C(=O)c1c(F)cccc1F,Potency,[1],772 nM (active)
same,outcome,[2],inactive
COc1cc2ncnc(Nc3ccc(F)c(Cl)c3)c2cc1NC(=O)C=CCN1CCCCC1,Potency,[1],194 nM (active)
same,outcome,[2],inactive
C=CC(=O)Nc1cc2c(Nc3ccc(F)c(Cl)c3)ncnc2cc1C#CC(C)(C)N1CCN(C)CC1,Potency,[1],97.2 nM (active)
same,outcome,[2],inactive
CCC[C@H](NC(=O)C(C#N)=Cc1cccc(Br)n1)c1ccccc1,Potency,[1],inactive
same,outcome,[2],inactive
COc1cc2c(Oc3ccc(-c4cnc(Nc5ccc(F)cc5)n(C)c4=O)cc3F)ccnc2cc1OCCCN1CCOCC1,Potency,[1],137 nM (active)
same,outcome,[2],inactive
Cn1c(=O)n(-c2ccc(C(C)(C)C#N)cc2)c2c3cc(-c4cnc5ccccc5c4)ccc3ncc21,Potency,[1],inactive
same,outcome,[2],inactive
Cc1cnc(Nc2ccc(F)cc2Cl)nc1-c1c[nH]c(C(=O)N[C@H](CO)c2cccc(Cl)c2)c1,Potency,[1],inactive
same,outcome,[2],inactive
O=C(O)c1ccc2c(c1)nc(Nc1cccc(Cl)c1)c1ccncc12,Potency,[1],487 nM (active)
same,outcome,[2],inactive
Cc1ccc(S(=O)(=O)Nc2cc(Cl)ccc2C(=O)Nc2nc(-c3ccccc3)cs2)cc1,outcome,[6],inactive
same,Potency,[7],5260 nM (active)
same,Potency,[8],1220 nM (active)
same,outcome,[2],inactive
CN1CC[C@@H](c2c(O)cc(O)c3c(=O)cc(-c4ccccc4Cl)oc23)[C@@H](O)C1,Potency,[1],34500 nM (active)
same,outcome,[2],inactive
Cn1cncc1[C@@](N)(c1ccc(Cl)cc1)c1ccc2c(c1)c(-c1cccc(Cl)c1)cc(=O)n2C,Potency,[1],inactive
same,outcome,[2],inactive
Cn1c2cc(S(C)=O)sc2c2cnn(Cc3cccc(N)c3)c(=O)c21 (centres undefined),Potency,[1],inactive
same,outcome,[2],inactive
CN1CCN(c2cc(C(=O)Nc3ccc4c(c3)-c3c(c(C(N)=O)nn3-c3ccc(F)cc3)CC4)c(Cl)cn2)CC1,Potency,[1],inactive
same,outcome,[2],inactive
Cc1cc(Nc2cc(N3CCN(C)CC3)nc(C=Cc3ccccc3)n2)n[nH]1,Potency,[1],30.7 nM (active)
same,outcome,[2],inactive
CC(=O)SC[C@@H](C)C(=O)N1CCC[C@H]1C(=O)N[C@@H](Cc1ccccc1)C(=O)O,Potency,[1],inactive
same,outcome,[2],inactive
COc1cccc2nc(-c3cccs3)nc(NN3C(=O)C=C(C)C3=O)c12,Potency,[1],inactive
same,outcome,[2],inactive
CN1CCC(CNc2ccc3ncc(-c4cccc(OC(F)(F)F)c4)n3n2)CC1,Potency,[1],97.2 nM (active)
same,outcome,[2],inactive
CC(C)CC(=O)Nc1n[nH]c2c1CN(C(=O)C1CCN(C)CC1)C2(C)C,Potency,[1],12200 nM (active)
same,outcome,[2],inactive
O=C(NCCCNc1nc(Nc2cccc(NC(=O)N3CCCC3)c2)ncc1I)c1cccs1,Potency,[1],1.37 µM (active) and 1.22 µM (active)
same,outcome,[2],inactive
COc1ccc(OC)c(-c2nnc3ccc(-c4ccc(OC)c(O[C@@H]5CCOC5)c4)nn23)c1,Potency,[1],inactive
same,outcome,[2],inactive
O=C(C=Cc1cccnc1)NCCCCC1CCN(C(=O)c2ccccc2)CC1,Potency,[1],inactive
same,outcome,[2],inactive
CC(C)c1ccccc1Cc1cc(C(=O)Nc2ccc(S(=O)(=O)c3ccccc3C(C)(C)C)cc2)c(O)c(O)c1O,outcome,[2],inactive
C1Cc2[nH]nc(-c3nn[nH]n3)c2C1,Potency,[1],inactive
same,outcome,[2],inactive
COC(=O)c1ccc2c(C(=Nc3ccc(N(C)C(=O)CN4CCN(C)CC4)cc3)c3ccccc3)c(O)[nH]c2c1,outcome,[2],inactive
CN(c1ncccc1CNc1nc(Nc2ccc3c(c2)CC(=O)N3)ncc1C(F)(F)F)S(C)(=O)=O,Potency,[1],194 nM (active)
same,outcome,[2],inactive
